Pf growth 48h – inhibits P. falciparum growth in the first generation, 48 h. P. falciparum luciferase growth in erythrocytes, 48 h. Potency, µM (series often up to 28.7 µM), usual class: inhibitors. 310,000 compounds, 5.9% hits
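Here the parasites carry a stable luciferase gene and grow inside erythrocytes in Albumax-based RPMI medium with compound for one erythrocytic cycle. Activity is scored as loss of luminescent signal.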
SARS PLP yeast – inhibitors of SARS-CoV papain-like protease in yeast. S. cerevisiae expressing SARS-CoV PLpro, growth rescue. Potency, µM (series often up to 32.9 µM), actives largely listed as activators. 330,000 compounds, 0.19% hits; calls by dose curve; note: nearly all actives have a fitted effect of over 55% in size
Pf growth 96h – P. falciparum growth inhibition at 96 hour, primary screen for plastid delayed-death inhibitors. Potency, µM (doses to about 28.7 µM), usual class: inhibitors. 320,000 compounds, 6.9% hits. P. falciparum luciferase reporter growth, 96 h
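Parasite growth measured via integrated firefly luciferase reporter in P. falciparum. Infected erythrocytes at 2% hematocrit, 0.05% parasitemia final were treated 96 hours at 37 C under 5% CO2, and luminescence was read.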
Sm TGR block – blocks Schistosoma mansoni thioredoxin glutathione reductase; Q962Y6; purified TGR, DTNB reduction, TNB absorbance 405 nm; Potency, µM (titrated, usually from 114 µM), hits mostly inhibitors; 360,000 compounds, 3% hits; note: nearly all actives have a fitted effect of over 60% in size
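TGR 20 nM + NADPH 100 uM (dispensed conc.), cpd preinc 15 min RT; start with NADPH (500 uM addition) then DTNB (15 mM addition). Kinetic TNB absorbance, 405 nm filter. Four-parameter Hill fit across titration.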
HCMV inh – human cytomegalovirus inhibition | HFF cells, HCMV-luciferase reporter, 72 h; hits give low values | activity change, negative = inhibition, % at 57.5 µM | 410,000 compounds, 4.5% hits; in the data active = activity change below about -60%; inconclusive = no clear call, values can overlap the other calls; inactive = above about -39%
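HFF cells seeded 16 h at 37C, treated with compounds, infected with luciferase-reporter HCMV at MOI 1 PFU/cell; luciferase read at 72 h post infection, normalized to buffer-only and Salinomycin controls.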
HCV inhibitor – HCV inhibition. Potency, µM (titrated, usually from 41.8 µM), actives largely listed as inhibitors. Huh7.5.1 HCVcc-Cre infection, luciferase reporter, 44 h. 340,000 compounds, 3.4% hits
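Infectious HCVcc-Cre (~0.5 moi) was added to cells just after compound, with cells seeded 4 h earlier at 1,000 per well. Luciferase activity after 44 h culture reported infection; substrate was incubated 15 min at room temperature before reading.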
Of the large screens only hits and unclear results are named; the others gave an inactive call. In the library only some 15% were active in any assay of this set; here they are far more common. Unless noted, calls come from the whole dose curve; as a rule, active = well fitted curve in the direction sought with a large enough effect; inconclusive = small, poorly fitted or top-dose-only effect, or another doubt; inactive = no such curve, though single readings can be large; an effect the other way counts as inactive or inconclusive.

C/C(=N\NC(=O)c1ccoc1C)c1cccc2ccccc12	Pf growth 48h inconclusive, HCV inhibitor inconclusive
CCn1c(SCC(=O)c2ccccc2)nnc1-c1ccoc1C	none
COCCN(C(=O)COC(=O)/C=C/c1ccc2c(c1)OCO2)c1c(N)n(Cc2ccccc2)c(=O)[nH]c1=O	Pf growth 96h inconclusive
O=C(C1CCCCC1)N(Cc1cccnc1)c1nc2c(F)cccc2s1	none (no result: Pf growth 48h, SARS PLP yeast, Pf growth 96h, HCV inhibitor)
COc1ccc(CCNC(=O)Cn2nc(C)n3c(cc4occc43)c2=O)cc1OC	none (no result: Pf growth 48h, SARS PLP yeast, Pf growth 96h, HCV inhibitor)
CO[C@H](C(=O)[C@@H](O)[C@@H](C)O)C1Cc2cc3cc(O[C@H]4C[C@@H](O[C@H]5C[C@@H](O)[C@H](O)[C@@H](C)O5)[C@@H](O)[C@@H](C)O4)c(C)c(O)c3c(O)c2C(=O)[C@H]1O[C@H]1C[C@@H](O[C@H]2C[C@@H](O[C@H]3C[C@](C)(O)[C@H](O)[C@@H](C)O3)[C@H](O)[C@@H](C)O2)[C@H](O)[C@@H](C)O1 (some centres undefined)	Pf growth 48h 0.048µM, Pf growth 96h 0.034µM (no result: SARS PLP yeast, Sm TGR block, HCMV inh, HCV inhibitor)
O=C(CN1CCN(Cc2ccccc2)CC1)N/N=C/c1ccco1	Pf growth 48h inconclusive
O=C1CC(SC(=Nc2ccccc2)Nc2ccccc2)C(=O)N1c1cccc2ccccc12 (centres undefined)	Pf growth 48h inconclusive, Pf growth 96h inconclusive
CC(=O)N1CCc2cc(C(=O)CN3CCN(C(=O)c4ccco4)CC3)ccc21	Pf growth 96h inconclusive, Sm TGR block 14µM (no result: Pf growth 48h, HCMV inh)
O=C(c1ccc(S(=O)(=O)N2CCOCC2)cc1)N1CCN(c2ccc(F)cc2)CC1	none (no result: Pf growth 96h)
CCN(CC)S(=O)(=O)c1ccc(/C=C/C(=O)Nc2cccc(F)c2)cc1	Pf growth 48h inconclusive, Pf growth 96h 2.9µM, HCMV inh inconclusive, HCV inhibitor 13µM
Cc1cccc(CSC(=N)N)c1	HCMV inh -63
C#CCOCCOCCOCCNc1nc(N2CCN(C(=O)CCCCCCCCCCNC(=O)[C@H](CCC(=O)O)n3cc(CCCCCN)nn3)CC2)nc(N2CCN(C(=O)CCCCCCCCCCNC(=O)[C@@H]([C@H](C)O)n3cc(C)nn3)CC2)n1	Pf growth 48h 3.29µM, Pf growth 96h inconclusive (no result: HCMV inh)
Cc1ccc(C(=O)NC(C)(COc2nonc2C)COc2nonc2C)cc1	Pf growth 48h 11.7µM (no result: Pf growth 96h)
CCC(C(=O)NCc1ccccn1)n1c2ccccc2c2nc(=O)cc(C)n21 (centres undefined)	SARS PLP yeast inconclusive
Cc1ccc(C)c(S(=O)(=O)NCc2ccncc2)c1	Pf growth 48h inconclusive, Pf growth 96h inconclusive, HCV inhibitor inconclusive
C=C1C(=O)OC2CC(C)C3C=CC(=O)C3(C)C(O)C12 (centres undefined)	HCV inhibitor 2.51µM (no result: Pf growth 48h, SARS PLP yeast, Pf growth 96h, Sm TGR block, HCMV inh)
COC(=O)c1cc2oc(C)cc2n1CC(=O)Nc1ccc(OC)c(OC)c1OC	Pf growth 48h 1.65µM, Pf growth 96h inconclusive (no result: HCMV inh, HCV inhibitor)
CSCCC(=O)Nc1nc(-c2ccccn2)cs1	Pf growth 48h inconclusive, Pf growth 96h inconclusive
Cn1c(N)c(NC(=S)NC2CCCCC2)c(=O)n(C)c1=O	none (no result: Pf growth 48h, SARS PLP yeast, Pf growth 96h, Sm TGR block)
Cc1noc(C)c1S(=O)(=O)Nc1ccc(C(=O)Nc2ccc(OC(F)(F)F)cc2)cc1	Pf growth 96h inconclusive, HCV inhibitor 14µM
COc1cccc(N2C(=NC(=O)C3CCCO3)SC3CS(=O)(=O)CC32)c1 (centres undefined)	Pf growth 96h inconclusive
COc1cc(C(=O)NCc2nnc(SCC(=O)N3CCCC3)o2)cc(OC)c1OC	none
CC1CN(C(=O)CSc2nnc(-c3ccncc3)n2-c2ccccc2)CC(C)O1 (centres undefined)	Pf growth 96h 10.4µM (no result: HCMV inh)
NC(=O)[C@H]1CC2(CC(c3cccc(NC(=O)COc4ccc(Cl)cc4)c3)=NO2)CN1C(=O)c1ccc(Cl)cc1 (some centres undefined)	Pf growth 48h 13.1µM, Pf growth 96h inconclusive, HCMV inh inconclusive
CC(=O)c1ccc(N/N=C(/C(N)=O)C2=NC(C)(C)Cc3ccccc32)cc1	Pf growth 48h inconclusive, HCMV inh inconclusive, HCV inhibitor inconclusive
O=C(c1ccc(CNS(=O)(=O)c2ccc(F)cc2)cc1)N1CCCCCC1	none (no result: Pf growth 48h, SARS PLP yeast, Pf growth 96h, Sm TGR block, HCV inhibitor)
C[C@@H]1ON(C)[C@H]2C[C@H]3c4[nH]c5c(-c6ccc(C(F)(F)F)cc6)cccc5c4CCN3C(=O)[C@@H]12	none (no result: Pf growth 48h, SARS PLP yeast, Pf growth 96h, Sm TGR block, HCV inhibitor)
COc1cc(C(CC(=O)N2CCCC2)c2c(OC)cc(OC)c3ccc(=O)oc23)cc(OC)c1OC (centres undefined)	Pf growth 48h 13µM, Pf growth 96h 13µM
Cc1cccc2nc(CSc3ccc(Cl)cc3)cn12	Pf growth 96h inconclusive
CCC1CSC(Nc2ccc(C(=O)/C=C/c3cccc(C)c3)cc2)=N1 (centres undefined)	Pf growth 96h inconclusive, HCMV inh -63.2, HCV inhibitor inconclusive
CC1CC(C)CN(C(=O)/C=C/c2ccc(S(=O)(=O)N3CCOCC3)cc2)C1 (centres undefined)	Pf growth 48h 9.3µM, Pf growth 96h 5.2µM
O=C(Nc1ccc(F)cc1F)c1cc(Cl)sc1Cl	none (no result: Pf growth 48h)
CCCS(=O)(=O)c1nc(S(=O)(=O)c2ccc(C)cc2)c(N2CCN(CCO)CC2)s1	Pf growth 96h inconclusive, Sm TGR block inconclusive, HCMV inh inconclusive
O=C(CSc1ccccn1)Nc1nonc1[N+](=O)[O-]	Pf growth 48h inconclusive, Pf growth 96h inconclusive, Sm TGR block 7.1µM
Cc1ccc(NC(=O)CC(C)S(=O)(=O)c2ccc3c(c2)NC(=O)CO3)cc1C (centres undefined)	Pf growth 48h inconclusive, Pf growth 96h 12µM
CCc1ccc(C2C(C#N)=C(N)SC(N)=C2C#N)cc1	Pf growth 48h 5.86µM
CN1CCN(Cc2nc3ccccc3c(=O)n2Cc2nc(-c3cccc([N+](=O)[O-])c3)cs2)CC1	Pf growth 48h inconclusive, Pf growth 96h 2.3µM, HCV inhibitor 2.5µM
COc1cc(C2C(C#N)=C(N)OC3=C2C(=O)CCC3)cc(OC)c1OC(=O)N1CCOCC1 (centres undefined)	Pf growth 96h 4.7µM
O=C1NC(=O)N(c2ccc3c(c2)OCO3)C(=O)/C1=C/c1ccc(N2CCCC2)o1	Pf growth 48h inconclusive, Sm TGR block inconclusive
O=C(CNc1cccc(Cl)c1)NNC(=S)NCc1ccccc1	HCMV inh inconclusive, HCV inhibitor inconclusive (no result: Sm TGR block)
CC1CC(C)CN(C(=O)c2ccncc2)C1 (centres undefined)	none (no result: Pf growth 48h)
CCOC(=O)c1cccc(NC(=O)c2ncoc2-c2ccco2)c1	none (no result: Pf growth 48h, SARS PLP yeast, Pf growth 96h, HCV inhibitor)
C=CCn1c(C)cc(-c2csc(NC(=O)C3=COCCO3)n2)c1C	Pf growth 48h 5.2µM, Pf growth 96h inconclusive
Cc1ccc(S(=O)(=O)C(CNC(=O)C(=O)NCCc2ccccc2)c2cccs2)cc1 (centres undefined)	Sm TGR block inconclusive (no result: Pf growth 48h, SARS PLP yeast, Pf growth 96h, HCV inhibitor)
Cn1c(Cn2c(=O)sc3ccccc32)nnc1SCC(=O)N1CCCc2ccccc21	Pf growth 48h inconclusive, Pf growth 96h inconclusive
Cc1ccc(NC(C)C(=O)N/N=C/c2ccc([N+](=O)[O-])s2)cc1 (centres undefined)	Pf growth 48h inconclusive, Pf growth 96h 15µM, HCMV inh -70, HCV inhibitor inconclusive

Source: PubChem (National Center for Advancing Translational Sciences (NCATS))
